High-throughput results as filed in PubChem.
Shown is part of a subset that was picked to be rich in hits.
Pf Dd2 inh – qHTS Primary assay for Inhibitors of Plasmodium falciparum Dd2 growth in vitro; P. falciparum Dd2 growth, SYBR Green, 72 h; Potency, µM (series often up to 28.9 µM), without a hit: top-dose activity, negative = inhibition, usual class: inhibitors; hit rate 4.3% among 120,000; active means well fitted inhibition curve with a large enough effect;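 further: plate controls were DMSO vehicle for no effect and reference drug for full effect; nearly all actives have a fitted effect of over 65% in size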
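Readout: SYBR Green fluorescence, 485 nm excitation, 535 nm emission, after ~16 h lysis at 37C. Before that, Dd2-infected red cells (2.5% hematocrit) grew 72 h with compound, 29 uM top final concentration.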
Active calls of the source: *; i = inactive; [ ] = another dose, or the depositor's remark. Potency means the concentration at half of the fitted maximal effect.

SMILES | Pf Dd2 inh
CN(CC(O)COc1cccc(CNCCc2ccc(F)cc2)c1)C1CCCCC1 (stereo not given) | 3.98µM*
COc1ccc(Nc2nc(-c3c(C)noc3C)cc3cc(CO)oc23)cc1OC | 7.94µM*
COc1ccc2c(CNCCc3ccco3)c(C(=O)O)n(Cc3ccccc3)c2c1 | -12.2%
COc1ccc(-c2nnc([C@H]3CCN(S(C)(=O)=O)C3)o2)cc1 | 12.7%[44.1 µM]
CCC(=O)N1Cc2ccccc2CC2(CCCCN2CC2CCNC2)C1 (stereo not given) | -2.5%
COc1ccc(C(=O)N2CCCCCC2c2nc(-c3cccnc3)no2)cc1 (stereo not given) | -14.8%
Cc1ccc(-n2c(C)cc(C(=O)C(=O)Nc3ccccc3)c2C)c(C)c1 | 5.01µM*
CN(c1ccccc1)S(=O)(=O)c1ccc(NC(=O)c2nc(S(C)(=O)=O)ncc2Cl)cc1 | 15.1%[5.79 µM]
CCCc1cnc2c(c1SCc1cccc(C)c1)c(=O)n(C)c(=O)n2C | 11.2µM*
CC(C)(C)C(=O)N[C@H]1C[C@@H](Cc2cc(COc3ccccc3)on2)C1(C)C | -6.7%[44.1 µM]
CCC1c2nccn2CCCN1C(=O)C1CCOCC1 (stereo not given) | -3.6%
CN(Cc1ccccc1)Cc1cn([C@H]2CO[C@H]3[C@@H]2OC[C@@H]3NC(=O)Nc2cccc(C(F)(F)F)c2)nn1 | -20.3%
CCc1nc2c(c(-c3ccc(OC)cc3)n1)CCN([S+](=O)([O-])c1cccs1)CC2 | -13.7%
Cc1cccc(-n2c(SCC(=O)Nc3ccccc3Cl)nc3n[nH]c(C)c3c2=N)c1 | i
COc1cccc(N2C(=O)NC(=NC3CCCC3)C23CCCN(C(=O)c2ccc(C)cc2)C3)c1 (stereo not given) | 20.2%
CC(C)(C)OC(=O)N1CCC(c2c(C(=O)NCCN3CCC(Cc4ccccc4)CC3)cnn2-c2ccc(F)cc2)CC1 | 1.58µM*
CC[C@H]1CN(C(=O)C2CC2)CC[C@H]1CC(=O)O | 21.0%[44.1 µM]
O=C(CCc1ccccc1)N1CCC2(CC1)NC(=O)N(c1cccc(F)c1)N2 | -0.1%
Cc1ncsc1CN1CCc2nn(C)c(=O)n2CC1 | -9.5%
O=C(Nc1ccc2oc(-c3ccccc3F)nc2c1)c1ccccc1Cl | 3.98µM*
O=C(CCC1N=C2c3ccccc3N=C(SCc3ccc(F)cc3)N2C1=O)N1CCN(c2ccccc2)CC1 (stereo not given) | 12.6µM*
O=C(C1CC1)N1CCN(Cc2ccccc2)CC(O)C1 (stereo not given) | 11.3%
O=C(c1cccc(Cl)c1)N1CCC2(C1)NC(=O)N(Cc1ccc(F)cc1)C2=O (stereo not given) | i
O=C1CO[C@H]2CCN(Cc3ccncc3)CC[C@@H]2N1Cc1ccccc1 | i
CC1=C(C(=O)Nc2ccc(C)cc2C)C(c2ccc(Cl)cc2)n2nc(C(=O)OC(C)C)nc2N1 (stereo not given) | -5.5%
SMILES | Pf Dd2 inh
CC(=O)N1CCc2c(sc3c2c(=O)n(-c2ccc(F)cc2)c(=O)n3Cc2cc(C)ccc2C)C1 | -0.8%
CN(C1CCOCC1)C1CCN(C(=O)c2ccn[nH]2)CC1 | 14.0%
CCOCCn1c(=O)[nH]c2cc(C(=O)NCCN3CCCC3=O)ccc21 | 0.8%
COc1ccc(OC)c(-n2nnc(-c3nc(-c4ccc5c(c4)OCO5)no3)c2C)c1 | -6.2%
COCc1ccc2c(c1)c(OC(C)(C)C(=O)NCCN1CCOCC1)nn2Cc1ccccc1 | i
CC1CCN(C(=O)Cn2cc(SCC(=O)Nc3ccccc3)c3ccccc32)CC1 | -21.1%
CN1C[C@H](O)C[C@H]1c1nnc2n1CCN(C(=O)c1ccsc1)CC2 | 25.1%
COc1cccc(CN2CC[C@H]3COC(=O)N3c3ccc(OC)cc3C2)c1 | 11.5%[44.1 µM]
Cc1ccsc1C(=O)N1CCc2nn(C)c(=O)n2CC1 | 27.2%
Cc1ccc(-c2cn3c(n2)N(C(=O)Cn2ccnc2C)CCC3)cc1 | 10µM*
Cn1nc(C2CCN(C(=O)COc3ccc(F)cc3)CC2)c2c1CCOC2 | i[5.79 µM]
Cc1ccc(NC(=O)C2Cc3ccccc3N2C(=O)c2ccccc2)cc1Cl (stereo not given) | 42.8%
Cc1cn2nc(C(=O)NC3CCc4ccccc43)cc2c(N2CCCC2)n1 (stereo not given) | 5.62µM*
CC(C)c1ccc(NC(=O)c2ccc(F)c(S(=O)(=O)N3CCCCCC3)c2)cc1 | 21.2%
CC[C@H]1CN(C(=O)C(C)(C)C)CC[C@H]1CC(=O)Nc1ccccc1 | -8.3%[44.1 µM]
O=C(c1cnc2c(c1)N([S+](=O)([O-])c1cccnc1)CCC2)N1CCC[C@@H]1c1ccc(F)cc1 | -0.9%
COc1cc(NC(=O)CCCN2C(=O)CCn3nc(-c4cn(C)c5ccccc45)cc32)cc(OC)c1 | 7.94µM*
Cc1ccc2c(c1)C(c1ccccc1)N(C(=O)c1ccc(S(=O)(=O)N3CCCC3)cc1)CC(=O)N2 (stereo not given) | -21.5%
COc1ccc(CNC(=O)CC[C@]23CC[C@](C)(O)C[C@H]2C(C)(C)C[C@@H]3NC(=O)CC(C)(C)C)cc1 | i
COc1cccc(OCc2nc3c(n2Cc2ccccc2)C(=O)N(C)CCN3)c1 | i
COCc1nc(C2CCN(C(=O)c3cccn3C)C2)no1 (stereo not given) | -9.6%
O=C(NC[C@H]1O[C@@H]2C[C@@H](CC(=O)N3CCOCC3)O[C@@H]2[C@@H]1O)Nc1cccc(Cl)c1 | 10.5%
Cn1c(=O)c2c(c3ccccc31)OC(=O)CC2c1cccc(Cl)c1 (stereo not given) | 22.6%
CCOc1ccccc1C(=O)N1CCCC2(C1)NC(=O)N(Cc1ccc(Cl)cc1)C2=O (stereo not given) | i
O=C1CC(c2ccccc2)N(Cc2ccc3c(c2)CCO3)CCCCCCN1 (stereo not given) | 12.6µM*
SMILES | Pf Dd2 inh
Cc1cccc(N2C(=O)N(Cc3cc(=O)n4ccccc4n3)c3ccccc3S2(=O)=O)c1 | i
CC(C)(C)NC(=O)CN1C(=O)NC2(CCCCC2)C1=O | 36.4%
Cc1c(C(=O)OC2CCCC2)[nH]c2c1C(=O)CC(c1ccc(Cl)cc1)C2 (stereo not given) | -13.8%
CCOc1ccc(NC(=O)C2(CC)CCCCC(=O)N2)cc1 (stereo not given) | 10.7%
O=C1c2c(-c3nc(-c4ccsc4)no3)nnn2CCN1Cc1ccc(Cl)cc1 | -7.8%
O=S(=O)(c1cccs1)N1CC(c2noc(C3CCCN3CC3CC3)n2)C1 (stereo not given) | 2.82µM*
CCOC(=O)c1c(NC(=O)c2ccc(C)cc2)sc2c1CCCCC2 | 26.5%
CCOC(=O)N1CCc2c(sc(NCc3cccc(F)c3)c2C(=O)Nc2ccc(OC)cc2OC)C1 | 3.98µM*
CCOC(=O)c1nc(Nc2ccc(C(=O)OCC(C)C)cc2)c2ccccc2n1 | 11.2µM*
COc1cccc(OCC(=O)c2ccc3c(c2)N(CCCC(=O)N2CCOCC2)C(=O)CO3)c1 | i
O=C(Cc1ccc(Cl)cc1)Nc1ccc2oc(-c3ccccc3F)nc2c1 | i
CCn1ncc(N2CCC(NC(=O)c3ccc(OC)c(F)c3)CC2)cc1=O | -23.3%
Cc1cccc(C(=O)N2CCCCCNC(=O)[C@@H]3CCC[C@@H]32)c1 | -17.0%
COCCN1CCCN(C(=O)c2cccc(F)c2)c2ccccc21 | i
CC1CCN(C(=O)CC(c2ccc(Cl)cc2)c2cn(C)c3ccccc23)CC1 (stereo not given) | 7.94µM*
